What all share (test): DAPPL (digital affinity profiling via proximity ligation, sequencing); 10 mM Tris-HCl pH 7.5, 50 mM NaCl, 1 mM DTT, 4% glycerol, room temperature, 30 min; GST-TFs on glutathione beads, 16-mer random dsDNA library, 0.1% formaldehyde crosslink after washing; high values mean tight binding
Test [1] concerns the target T1, FEV (Homo sapiens, UniProt Q99581 1-238).
T1 sequence: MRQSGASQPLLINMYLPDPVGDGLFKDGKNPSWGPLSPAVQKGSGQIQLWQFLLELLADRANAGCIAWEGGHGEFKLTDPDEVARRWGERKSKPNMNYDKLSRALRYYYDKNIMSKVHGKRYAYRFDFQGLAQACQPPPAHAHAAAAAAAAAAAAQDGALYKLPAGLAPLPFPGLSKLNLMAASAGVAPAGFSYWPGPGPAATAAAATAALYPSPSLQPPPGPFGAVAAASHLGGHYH
The following applies: protein: recombinant; tags: N-terminal GST; dsDNA, one strand shown. A digest of the protocol:
(§1)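 A tag-only sample was pooled with DNA-barcoded human transcription factors that had been expressed in yeast as GST fusions and captured on glutathione beads. The pools were incubated for 30 min at room temperature with 200 nmole of a random double-stranded 16-mer DNA library in Tris/NaCl/DTT/glycerol buffer, then washed, crosslinked with 0.1% formaldehyde, proximity-ligated (BsaI/T4 ligase, 1 h, 37 °C), PCR-amplified and sequenced on an Illumina NextSeq500. Binding signal is each hexamer's read frequency for a factor divided by its frequency for the tag-only sample.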

Test [2] addresses ETV5 (Homo sapiens, UniProt P41161 1-510). The following applies: protein: recombinant; tags: N-terminal GST; dsDNA, one strand shown. In short, it runs like this:
as §1

The target of test [3] is HSF1 (Homo sapiens, UniProt Q00613 1-529). The following applies: protein: recombinant; tags: N-terminal GST; chain copies: 3; dsDNA, one strand shown. A digest of the protocol:
as §1

In test [4] the target is T2, SPIC (Homo sapiens, UniProt Q8N5J4 1-248).
T2 sequence: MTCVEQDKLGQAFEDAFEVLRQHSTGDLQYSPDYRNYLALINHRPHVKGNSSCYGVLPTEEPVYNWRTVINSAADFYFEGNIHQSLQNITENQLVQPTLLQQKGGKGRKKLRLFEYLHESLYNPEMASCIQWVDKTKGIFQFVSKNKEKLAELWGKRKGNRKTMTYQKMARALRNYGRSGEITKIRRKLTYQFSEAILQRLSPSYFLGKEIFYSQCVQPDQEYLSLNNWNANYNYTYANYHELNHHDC
The conditions noted are these: protein: recombinant; tags: N-terminal GST; dsDNA, one strand shown. A digest of the protocol:
as §1

The target in test [5] is ELF4 (Homo sapiens, UniProt Q99607 1-663). The conditions noted are these: protein: recombinant; tags: N-terminal GST; dsDNA, one strand shown. In short, it runs like this: as §1
Test [6] has as its target T3, ELK4 (Homo sapiens, UniProt P28324-2 1-405).
T3 sequence: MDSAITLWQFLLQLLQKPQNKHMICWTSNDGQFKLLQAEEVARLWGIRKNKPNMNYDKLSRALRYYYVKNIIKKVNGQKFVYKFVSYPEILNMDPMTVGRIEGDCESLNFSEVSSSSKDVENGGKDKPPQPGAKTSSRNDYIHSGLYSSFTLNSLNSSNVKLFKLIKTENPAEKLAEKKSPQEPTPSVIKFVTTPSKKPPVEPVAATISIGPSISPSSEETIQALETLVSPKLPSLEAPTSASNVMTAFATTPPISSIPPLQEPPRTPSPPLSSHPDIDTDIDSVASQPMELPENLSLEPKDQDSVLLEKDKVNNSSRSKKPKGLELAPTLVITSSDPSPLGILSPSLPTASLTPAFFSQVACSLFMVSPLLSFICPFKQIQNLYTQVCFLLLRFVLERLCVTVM
The following applies: protein: recombinant; tags: N-terminal GST; dsDNA, one strand shown. A digest of the protocol: as §1

For test [7], the target named is T4, ETV2 (Homo sapiens, UniProt O00321 1-342).
T4 sequence: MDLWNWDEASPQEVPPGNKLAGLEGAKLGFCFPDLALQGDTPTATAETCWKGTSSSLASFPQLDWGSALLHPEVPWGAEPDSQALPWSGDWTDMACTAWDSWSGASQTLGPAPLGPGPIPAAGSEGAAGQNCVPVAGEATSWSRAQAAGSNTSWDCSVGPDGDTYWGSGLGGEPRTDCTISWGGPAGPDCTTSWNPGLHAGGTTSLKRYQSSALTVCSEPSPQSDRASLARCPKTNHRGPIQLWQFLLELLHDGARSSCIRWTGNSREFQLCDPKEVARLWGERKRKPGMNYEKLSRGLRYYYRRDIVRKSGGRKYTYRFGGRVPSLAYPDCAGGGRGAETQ
The conditions noted are these: protein: recombinant; tags: N-terminal GST; dsDNA, one strand shown. A digest of the protocol: as §1

Test [8] deals with T5, ELF3 (Homo sapiens, UniProt P78545 1-371).
T5 sequence: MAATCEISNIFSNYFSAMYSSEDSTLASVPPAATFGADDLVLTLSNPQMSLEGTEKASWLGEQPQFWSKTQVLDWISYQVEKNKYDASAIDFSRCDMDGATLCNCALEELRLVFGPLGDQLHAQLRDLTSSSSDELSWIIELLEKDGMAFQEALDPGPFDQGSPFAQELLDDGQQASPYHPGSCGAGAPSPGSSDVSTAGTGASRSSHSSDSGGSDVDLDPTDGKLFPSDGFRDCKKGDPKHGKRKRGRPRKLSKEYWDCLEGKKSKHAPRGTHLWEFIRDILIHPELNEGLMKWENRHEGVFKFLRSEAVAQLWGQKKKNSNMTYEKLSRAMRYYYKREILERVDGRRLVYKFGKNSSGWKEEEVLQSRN
The following applies: protein: recombinant; tags: N-terminal GST; dsDNA, one strand shown. A digest of the protocol:
as §1

Test [9] has as its target CRX (Homo sapiens, UniProt O43186 1-299). The conditions noted are these: protein: recombinant; tags: N-terminal GST; dsDNA, one strand shown. A digest of the protocol: as §1
The target of test [10] is ETV1 (Homo sapiens, UniProt P50549 1-477). The conditions noted are these: protein: recombinant; tags: N-terminal GST; dsDNA, one strand shown. In short, it runs like this:
as §1

The target of test [11] is T6, ERF (Homo sapiens, UniProt P50548 1-548).
T6 sequence: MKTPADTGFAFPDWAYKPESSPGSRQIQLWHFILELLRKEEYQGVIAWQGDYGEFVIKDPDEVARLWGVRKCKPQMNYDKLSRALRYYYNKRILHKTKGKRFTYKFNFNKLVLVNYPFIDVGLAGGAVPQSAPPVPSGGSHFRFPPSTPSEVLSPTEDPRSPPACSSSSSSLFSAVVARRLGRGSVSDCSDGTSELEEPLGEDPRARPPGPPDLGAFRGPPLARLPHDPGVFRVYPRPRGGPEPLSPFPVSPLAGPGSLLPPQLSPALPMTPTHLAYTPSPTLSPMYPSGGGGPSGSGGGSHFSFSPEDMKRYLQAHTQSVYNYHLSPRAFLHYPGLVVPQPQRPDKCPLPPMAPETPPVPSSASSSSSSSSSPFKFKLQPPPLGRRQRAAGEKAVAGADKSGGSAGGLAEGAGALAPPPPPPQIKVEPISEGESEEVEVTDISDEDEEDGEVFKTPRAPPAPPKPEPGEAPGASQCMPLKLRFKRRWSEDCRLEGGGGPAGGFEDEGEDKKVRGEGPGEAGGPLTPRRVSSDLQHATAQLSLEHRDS
The following applies: protein: recombinant; tags: N-terminal GST; dsDNA, one strand shown. In short, it runs like this: as §1

For test [12], the target named is T7, ETV3L (Homo sapiens, UniProt Q6ZN32 1-361).
T7 sequence: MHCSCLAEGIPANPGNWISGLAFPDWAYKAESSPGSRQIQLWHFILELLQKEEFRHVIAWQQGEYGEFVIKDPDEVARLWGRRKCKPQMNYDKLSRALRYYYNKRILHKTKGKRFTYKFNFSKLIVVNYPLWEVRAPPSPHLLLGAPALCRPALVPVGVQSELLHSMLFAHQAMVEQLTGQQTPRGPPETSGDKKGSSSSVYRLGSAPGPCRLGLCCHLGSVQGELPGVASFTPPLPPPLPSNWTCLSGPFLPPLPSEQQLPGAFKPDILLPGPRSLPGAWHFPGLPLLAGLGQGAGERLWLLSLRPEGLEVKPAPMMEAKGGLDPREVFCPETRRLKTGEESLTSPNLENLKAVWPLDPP
The conditions noted are these: protein: recombinant; tags: N-terminal GST; dsDNA, one strand shown. In short, it runs like this: as §1

In test [13] the target is T8, ETS2 (Homo sapiens, UniProt P15036 1-469).
T8 sequence: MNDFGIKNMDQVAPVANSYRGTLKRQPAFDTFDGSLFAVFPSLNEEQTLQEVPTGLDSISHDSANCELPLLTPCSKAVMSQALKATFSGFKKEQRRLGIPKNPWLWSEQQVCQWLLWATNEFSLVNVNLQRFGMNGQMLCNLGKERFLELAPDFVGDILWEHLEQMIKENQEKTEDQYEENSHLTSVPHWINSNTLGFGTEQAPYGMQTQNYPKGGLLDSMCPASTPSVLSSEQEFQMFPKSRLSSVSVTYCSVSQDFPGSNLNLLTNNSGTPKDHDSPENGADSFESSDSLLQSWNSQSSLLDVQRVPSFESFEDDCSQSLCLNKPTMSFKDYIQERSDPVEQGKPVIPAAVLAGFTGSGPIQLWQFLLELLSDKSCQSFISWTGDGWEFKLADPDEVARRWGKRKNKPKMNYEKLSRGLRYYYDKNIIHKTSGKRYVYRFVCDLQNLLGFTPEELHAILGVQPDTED
The following applies: protein: recombinant; tags: N-terminal GST; dsDNA, one strand shown. A digest of the protocol:
as §1

Test [14] addresses T9, SPDEF (Homo sapiens, UniProt O95238 1-335).
T9 sequence: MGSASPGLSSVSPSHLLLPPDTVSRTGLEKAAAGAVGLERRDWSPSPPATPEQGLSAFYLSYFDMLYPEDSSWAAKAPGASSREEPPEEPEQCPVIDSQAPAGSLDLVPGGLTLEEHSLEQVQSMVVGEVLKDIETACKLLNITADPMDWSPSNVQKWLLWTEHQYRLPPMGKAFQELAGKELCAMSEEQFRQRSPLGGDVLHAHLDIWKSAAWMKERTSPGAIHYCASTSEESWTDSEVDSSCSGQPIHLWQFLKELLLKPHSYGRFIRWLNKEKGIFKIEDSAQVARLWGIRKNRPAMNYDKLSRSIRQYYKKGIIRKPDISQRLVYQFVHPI
The conditions noted are these: protein: recombinant; tags: N-terminal GST; dsDNA, one strand shown. A digest of the protocol:
as §1

The target in test [15] is T10, ETV7 (Homo sapiens, UniProt Q9Y603 1-341).
T10 sequence: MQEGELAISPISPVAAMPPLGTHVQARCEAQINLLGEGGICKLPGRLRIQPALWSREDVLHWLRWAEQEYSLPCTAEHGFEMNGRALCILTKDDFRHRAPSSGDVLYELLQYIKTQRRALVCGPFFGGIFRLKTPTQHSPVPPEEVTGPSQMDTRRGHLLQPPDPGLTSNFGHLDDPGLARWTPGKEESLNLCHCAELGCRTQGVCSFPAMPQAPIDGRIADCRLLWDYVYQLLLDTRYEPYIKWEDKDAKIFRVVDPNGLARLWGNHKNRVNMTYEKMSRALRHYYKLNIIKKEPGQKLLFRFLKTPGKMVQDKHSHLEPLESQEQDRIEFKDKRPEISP
The following applies: protein: recombinant; tags: N-terminal GST; dsDNA, one strand shown. A digest of the protocol:
as §1

The target of test [16] is T11, ELF5 (Homo sapiens, UniProt Q9UKW6-2 1-255).
T11 sequence: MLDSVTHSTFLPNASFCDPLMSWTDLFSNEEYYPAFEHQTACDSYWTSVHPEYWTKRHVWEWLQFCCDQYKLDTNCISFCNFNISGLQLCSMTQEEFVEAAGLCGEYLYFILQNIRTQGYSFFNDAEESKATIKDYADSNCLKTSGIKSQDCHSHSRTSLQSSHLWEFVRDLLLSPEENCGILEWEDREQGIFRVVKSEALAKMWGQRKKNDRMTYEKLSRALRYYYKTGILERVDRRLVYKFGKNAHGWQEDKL
The following applies: protein: recombinant; tags: N-terminal GST; dsDNA, one strand shown. A digest of the protocol:
as §1

For test [17], the target named is T12, ETV3 (Homo sapiens, UniProt P41162-2 1-143).
T12 sequence: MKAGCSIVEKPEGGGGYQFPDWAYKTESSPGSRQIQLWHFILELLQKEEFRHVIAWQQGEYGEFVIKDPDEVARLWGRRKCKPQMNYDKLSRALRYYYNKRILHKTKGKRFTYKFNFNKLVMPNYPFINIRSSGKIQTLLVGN
The conditions noted are these: protein: recombinant; tags: N-terminal GST; dsDNA, one strand shown. In short, it runs like this: as §1

Test [18] has as its target ETV6 (Homo sapiens, UniProt P41212 1-452). The following applies: protein: recombinant; tags: N-terminal GST; dsDNA, one strand shown. A digest of the protocol:
as §1

Sequence of ELF4 (Q99607 whole entry): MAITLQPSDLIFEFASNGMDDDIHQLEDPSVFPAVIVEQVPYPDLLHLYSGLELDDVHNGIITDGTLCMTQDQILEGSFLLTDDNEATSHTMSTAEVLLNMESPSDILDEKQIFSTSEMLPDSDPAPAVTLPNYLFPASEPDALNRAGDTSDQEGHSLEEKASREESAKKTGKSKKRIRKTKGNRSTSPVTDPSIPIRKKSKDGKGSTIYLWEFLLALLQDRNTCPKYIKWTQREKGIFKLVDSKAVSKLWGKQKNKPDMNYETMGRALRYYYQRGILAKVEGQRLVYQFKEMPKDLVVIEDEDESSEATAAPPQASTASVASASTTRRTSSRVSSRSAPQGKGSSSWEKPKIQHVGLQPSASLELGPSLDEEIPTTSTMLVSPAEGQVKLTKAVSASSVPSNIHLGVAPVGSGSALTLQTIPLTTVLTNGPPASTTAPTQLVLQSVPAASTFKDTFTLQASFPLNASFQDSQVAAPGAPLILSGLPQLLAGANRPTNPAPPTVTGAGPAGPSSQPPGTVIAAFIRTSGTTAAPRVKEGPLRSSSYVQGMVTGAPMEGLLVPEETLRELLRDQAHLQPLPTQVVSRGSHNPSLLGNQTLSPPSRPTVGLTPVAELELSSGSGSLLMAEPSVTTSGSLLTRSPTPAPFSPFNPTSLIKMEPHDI
Sequence of CRX (O43186 whole entry): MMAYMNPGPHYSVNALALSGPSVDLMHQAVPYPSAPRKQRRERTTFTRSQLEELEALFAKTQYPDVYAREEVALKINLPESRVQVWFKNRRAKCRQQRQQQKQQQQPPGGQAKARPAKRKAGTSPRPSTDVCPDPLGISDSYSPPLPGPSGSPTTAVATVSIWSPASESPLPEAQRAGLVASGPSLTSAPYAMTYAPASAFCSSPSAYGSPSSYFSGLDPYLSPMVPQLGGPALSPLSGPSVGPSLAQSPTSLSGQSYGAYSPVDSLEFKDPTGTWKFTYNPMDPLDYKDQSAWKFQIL
Sequence of ETV5 (P41161 whole entry): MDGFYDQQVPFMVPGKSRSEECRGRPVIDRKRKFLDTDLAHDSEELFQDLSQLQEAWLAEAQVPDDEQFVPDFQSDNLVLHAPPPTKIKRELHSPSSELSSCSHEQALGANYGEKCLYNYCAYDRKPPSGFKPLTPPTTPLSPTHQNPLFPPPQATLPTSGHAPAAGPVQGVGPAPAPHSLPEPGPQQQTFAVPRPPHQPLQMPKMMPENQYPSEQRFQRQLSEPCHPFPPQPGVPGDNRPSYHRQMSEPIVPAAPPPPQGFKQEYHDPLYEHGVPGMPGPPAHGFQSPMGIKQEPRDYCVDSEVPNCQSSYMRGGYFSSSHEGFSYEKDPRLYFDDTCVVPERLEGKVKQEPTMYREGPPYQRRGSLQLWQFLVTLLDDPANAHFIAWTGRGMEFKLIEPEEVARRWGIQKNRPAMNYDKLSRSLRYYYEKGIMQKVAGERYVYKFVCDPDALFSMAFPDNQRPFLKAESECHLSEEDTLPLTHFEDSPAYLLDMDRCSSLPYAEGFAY
Sequence of ETV1 (P50549 whole entry): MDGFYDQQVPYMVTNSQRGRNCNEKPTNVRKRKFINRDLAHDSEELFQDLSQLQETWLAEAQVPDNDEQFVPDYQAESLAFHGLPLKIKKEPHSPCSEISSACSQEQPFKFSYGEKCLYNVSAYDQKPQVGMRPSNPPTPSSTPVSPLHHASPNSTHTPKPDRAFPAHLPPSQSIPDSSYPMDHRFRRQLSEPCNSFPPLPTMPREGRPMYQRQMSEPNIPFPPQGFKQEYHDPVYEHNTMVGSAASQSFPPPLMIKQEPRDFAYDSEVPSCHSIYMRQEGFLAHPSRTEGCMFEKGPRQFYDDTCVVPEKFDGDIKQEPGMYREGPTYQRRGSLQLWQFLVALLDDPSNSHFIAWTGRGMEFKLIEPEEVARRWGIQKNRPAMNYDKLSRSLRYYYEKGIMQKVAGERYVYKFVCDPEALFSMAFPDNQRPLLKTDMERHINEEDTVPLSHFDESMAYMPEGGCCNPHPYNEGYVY
Sequence of HSF1 (Q00613 whole entry): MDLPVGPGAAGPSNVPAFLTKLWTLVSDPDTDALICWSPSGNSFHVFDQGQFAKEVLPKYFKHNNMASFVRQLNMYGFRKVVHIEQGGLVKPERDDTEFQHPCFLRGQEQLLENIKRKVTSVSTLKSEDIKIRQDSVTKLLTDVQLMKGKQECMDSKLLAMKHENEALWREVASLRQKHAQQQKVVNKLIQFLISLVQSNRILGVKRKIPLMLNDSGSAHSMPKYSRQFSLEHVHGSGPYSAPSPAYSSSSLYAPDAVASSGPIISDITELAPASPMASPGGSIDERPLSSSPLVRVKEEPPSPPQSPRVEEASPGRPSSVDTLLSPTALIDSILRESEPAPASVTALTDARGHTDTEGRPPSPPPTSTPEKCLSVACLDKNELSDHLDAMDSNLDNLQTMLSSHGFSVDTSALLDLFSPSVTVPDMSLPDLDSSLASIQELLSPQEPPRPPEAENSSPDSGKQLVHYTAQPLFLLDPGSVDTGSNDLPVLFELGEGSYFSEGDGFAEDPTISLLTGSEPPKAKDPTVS
Sequence of ETV6 (P41212 whole entry): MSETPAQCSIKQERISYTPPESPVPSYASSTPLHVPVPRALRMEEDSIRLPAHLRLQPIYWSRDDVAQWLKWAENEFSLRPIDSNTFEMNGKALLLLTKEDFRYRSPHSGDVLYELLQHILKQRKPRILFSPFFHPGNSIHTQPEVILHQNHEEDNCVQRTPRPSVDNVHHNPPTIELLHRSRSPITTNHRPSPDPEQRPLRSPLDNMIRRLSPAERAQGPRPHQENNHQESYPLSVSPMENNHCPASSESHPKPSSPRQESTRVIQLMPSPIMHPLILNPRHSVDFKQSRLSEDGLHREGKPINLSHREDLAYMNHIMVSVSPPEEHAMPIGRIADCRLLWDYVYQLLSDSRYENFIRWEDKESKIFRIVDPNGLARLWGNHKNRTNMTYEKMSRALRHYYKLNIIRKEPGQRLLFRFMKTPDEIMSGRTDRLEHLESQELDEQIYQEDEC

As to CCCATA, the binding signal in test [1] is 1.24 fold enrichment (6-mer frequency, TF over GST control); in test [2], 1.23 fold enrichment (6-mer frequency, TF over GST control); in [3] it was 1.14 fold enrichment (6-mer frequency, TF over GST control); in [4], 1.31 fold enrichment (6-mer frequency, TF over GST control); in test [5] it was 1.32 fold enrichment (6-mer frequency, TF over GST control); in test [6] it was 1.06 fold enrichment (6-mer frequency, TF over GST control). The binding signal is 1.3 fold enrichment (6-mer frequency, TF over GST control) in test [7]; 1.33 fold enrichment (6-mer frequency, TF over GST control) in test [8]; 1.24 fold enrichment (6-mer frequency, TF over GST control) in [9]; 1.24 fold enrichment (6-mer frequency, TF over GST control) in [10]; 1.19 fold enrichment (6-mer frequency, TF over GST control) in test [11]; 1.34 fold enrichment (6-mer frequency, TF over GST control) in test [12]. For the same sequence, the binding signal in test [13] is 1.29 fold enrichment (6-mer frequency, TF over GST control); in [14], 1.19 fold enrichment (6-mer frequency, TF over GST control); in test [15], 1.19 fold enrichment (6-mer frequency, TF over GST control); in [16], 1.25 fold enrichment (6-mer frequency, TF over GST control); in test [17], 1.21 fold enrichment (6-mer frequency, TF over GST control); in test [18] it was 1.31 fold enrichment (6-mer frequency, TF over GST control).

These data come from publication PMC7862700, “An all-to-all approach to the identification of sequence-specific readers for epigenetic DNA modifications on cytosine”.
